Hits are enriched below; roughly 7.5% of the tested compounds scored in any of these assays.
NPC1 promoter act: activators of NPC1 promoter; Huh7 NPC1 promoter luciferase reporter, 24 h; Potency, µM (top dose mostly 9.22 µM), for inactives: top-dose activation, actives largely listed as activators; 320,000 tested, 2.4% active; AID 485313; note: % of control where 0% means no effect; nearly all actives have a fitted effect of over 60% in size
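NPC1 promoter–luciferase Huh7 cells; 24 h compound; luminescence.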
FLuc counter: firefly luciferase modulation, counter-screen for miR-21 project; purified FLuc, Km substrates, luminescence inhibition; AID 588342; 360,000 tested, 6.9% active; Potency, µM (titrated, usually from 57.5 µM), for the others: at the top dose activity change, negative = inhibition, usual class: inhibitors; P08659;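 note: plate controls were vehicle for no effect and reference inhibitor for full effect; nearly all actives have a fitted effect of over 55% in size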
Target sequence (P08659 whole entry, looked up): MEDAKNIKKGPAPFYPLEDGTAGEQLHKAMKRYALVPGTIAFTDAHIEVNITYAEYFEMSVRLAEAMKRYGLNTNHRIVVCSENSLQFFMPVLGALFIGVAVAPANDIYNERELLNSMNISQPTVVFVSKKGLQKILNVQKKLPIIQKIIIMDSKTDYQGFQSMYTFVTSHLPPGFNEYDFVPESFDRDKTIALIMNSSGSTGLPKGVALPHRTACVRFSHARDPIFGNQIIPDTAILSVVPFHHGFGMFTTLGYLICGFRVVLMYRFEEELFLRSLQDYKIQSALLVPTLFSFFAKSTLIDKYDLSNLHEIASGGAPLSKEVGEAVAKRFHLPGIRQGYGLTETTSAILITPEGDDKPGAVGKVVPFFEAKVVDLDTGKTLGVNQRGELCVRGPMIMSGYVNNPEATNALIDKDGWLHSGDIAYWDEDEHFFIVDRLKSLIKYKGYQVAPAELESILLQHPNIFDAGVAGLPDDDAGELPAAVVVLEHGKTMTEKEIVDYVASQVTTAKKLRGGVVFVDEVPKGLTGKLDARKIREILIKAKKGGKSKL
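Biochemical qHTS of compounds, final roughly 60 µM downward over six points, against 10 nM purified firefly luciferase using Km concentrations of substrates (10 uM D-luciferin, 10 uM ATP) in Tris acetate pH 7.5 buffer; luminescence output.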
SMN2 splice up: SMN2 splice variant enhancement. AID 1458. HEK293 SMN2-luciferase splicing reporter, luminescence, 30-36 h. 210,000 tested, 2.8% active. Potency, µM (top dose mostly 46.1 µM), for the others: at the highest dose activity change, positive = activation, hits mostly activators; note: % of control where 0% means no effect; nearly all actives have a fitted effect of over 55% in size
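HEK293 cells carry an SMN2 minigene-luciferase reporter in which exon 7 inclusion puts luciferase in frame. Cells were seeded at 2000 cells/well, attached for 10-12 hours, then exposed to compounds for 30-36 hours at 37C before ONE-Glo luminescence.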
Rab9 promoter act: activators of Rab9 promoter | Huh7 Rab9 promoter-luciferase reporter, luminescence, 24 h | AID 485297 | 320,000 tested, 2.8% active | Potency, µM (top dose mostly 9.22 µM), inactives show at the top dose activation, negative = inhibition, usual class: activators; note: % of control where 0% means no effect; nearly all actives have a fitted effect of over 60% in size
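Luminescence from Amplite-detected luciferase (10 minutes, ambient) reports Rab9 promoter activation. Before that, stable Rab9-luciferase Huh7 cells (1500/well, reduced-serum OP-MEM I plus 10% FBS) were exposed to compound for 24 hours at 37C.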
ELG1 genotoxic: induces genotoxicity in HEK293T cells with luciferase-tagged ELG1; HEK293T ELG1-luciferase reporter, luminescence, 16 h; Potency, µM (top dose mostly 46 µM), without a hit: at the highest dose activity change, positive = activation, most hits filed as activators; 330,000 tested, 1.3% active; AID 504466; note: % of control where 0% means no effect; nearly all actives have a fitted effect of over 60% in size
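Quantitative HTS format in 1536-well plates. HEK293T ELG1-luciferase reporter cells receive test compound and are incubated 16 hr at 37 °C, 5% CO2; ONE-Glo added, 30 min room temperature, then luminescence read.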
Numbers without * were called inactive; ? = inconclusive; . = not tested or not shown; [ ] = dose if it differs, or a comment. Calls come from the whole dose curve; as a rule, active = well fitted curve in the direction sought with a large enough effect; inconclusive = small, poorly fitted or top-dose-only effect, or another doubt; inactive = no such curve, though single readings can be large; an effect the other way counts as inactive or inconclusive. Potency is the fitted concentration of half-maximal effect.

SMILES	NPC1 promoter act	FLuc counter	SMN2 splice up	Rab9 promoter act	ELG1 genotoxic
Cc1ccc(N(CC(=O)Nc2cccc(C)c2)S(=O)(=O)c2cccc3nonc23)cc1	0%	3%	.	-3%	-4%
Cc1ccc(C)c(N2CCN(c3nc4c(S(=O)(=O)c5ccccc5)nnn4c4ccc(Cl)cc34)CC2)c1	.	3%	0%	.	.
NC(=O)c1c(NC(=O)c2cccnc2Cl)sc2c1CCCC2	-2%	19µM*	3%	0%	8%
O=C(Nc1ccc(F)cc1)c1cccc(C(=O)Nc2ccc(F)cc2)c1	4%	-1%	.	7%	10%
COc1cccc(-c2nc(-c3ccccn3)no2)c1OC	3.5µM*	13µM*	13µM*	2.5µM*	9.2µM*
CCN(CC)c1ccc(/C=C2/C(=O)c3ccc(C(=O)O)cc3C2=O)cc1	-2%	0.48µM*	-2%	-6%	?
CCCC(=O)Nc1ccc2oc(-c3ccc(OC)c(Br)c3)nc2c1	?	?	15%	6.3µM*	?
CC(OC(=O)c1c2c(nc3ccccc13)/C(=C\c1ccc3c(c1)OCO3)CCC2)C(=O)Nc1ccc(S(N)(=O)=O)cc1 (configuration not stated)	-15%	?	-14%	0%	-1%
COc1cccc(Cn2c(=O)c(-c3ccc(Cl)cc3)nc3cnc(N(C)C)nc32)c1	.	.	1%	.	.
CN1CCN(/N=C/c2ccc(Br)cc2)CC1	?	?	25%	?	?
CC1=C(C(=O)OC2CCCC2)C(c2ccc(F)cc2F)CC(=O)N1 (configuration not stated)	.	0%	-15%	.	.
CCOc1ccc(NC(=O)/C(C#N)=C/c2cn(CC(=O)O)c3ccccc23)cc1	0%	19µM*	.	-2%	1%
C=CCn1c(C)cc(C(=O)CSc2n[nH]c(N)n2)c1C	24%	19µM*	?	19%	15µM*
Cc1ccc(-c2nc(S(=O)(=O)c3ccc(C)cc3)c(SCC(=O)c3ccccc3)o2)cc1	.	-9%	5%	.	.
CC1=C/C(=C(/c2ccc(O)c(C)c2)c2ccccc2S(=O)(=O)O)C=CC1=O	-5%	?	.	-6%	-1%
CCC1CCCCN1C(=O)CSc1nnc(-c2ccco2)o1 (configuration not stated)	?	15µM*	?	3.2µM*	?
COC(=O)c1sc(-c2ccc(C(C)(C)C)cc2)cc1NC(=O)c1ccccc1C(=O)O	15%	11µM*	.	22%	18%
COC(=O)c1ccc(COC(=O)c2cccnc2Cl)cc1	14%	?	.	23%	?
Cc1ccc(Cn2ccc(C3CC3)n2)cc1	?	17µM*	?	?	24%
Cc1ccc2nc(NC(=O)C3CCCN3C(=O)OC(C)(C)C)sc2c1 (configuration not stated)	1%	?	-4%	18%	3%
CN(C(=O)c1ccco1)c1nnc(C23CC4CC(CC(C4)C2)C3)s1	?	9.5µM*	16µM*	?	?
COc1ccc(CN(C(=O)c2cc3ccccc3oc2=O)C2CCCCC2)cc1OC	20%	27µM*	25%	17%	2%
CC(C)(C)n1ncc2c(=O)n(CC(=O)Nc3ccccc3)cnc21	4%	-9%	-13%	8%	6%
COc1cccc(-c2noc(C3CC(=O)N(c4ccc(F)cc4)C3)n2)c1OC (configuration not stated)	.	5%	.	.	.
O=C1N=c2ccccc2=C1c1sc(Nc2ccc(O)cc2)nc1O	1%	?	9%	-1%	-13%
SMILES	NPC1 promoter act	FLuc counter	SMN2 splice up	Rab9 promoter act	ELG1 genotoxic
CC(C)=CCN1CCN(Cc2cnc(N3CCOCC3)s2)CC1CCO (configuration not stated)	3.2µM*	2.1µM*	.	2.8µM*	?
Cc1cccc(/C=C/C(=O)c2ccc(NC3=NCCCS3)cc2)c1	8%	13µM*	-20%	18%	?
O=C(NCC(=O)N1CCOCC1)c1ccc(Cl)c(Cl)c1	.	.	.	.	9%
Cc1ccc(Nc2nc(-c3cccs3)cs2)nc1	0.45µM*	0.24µM*	1.4µM*	0.45µM*	0.52µM*
CC(=O)NC1=NC(=O)/C(=C/c2cc(C)n(-c3ccc(NC(C)=O)cc3)c2C)S1	?	5.4µM*	12%	?	-4%
O=c1[nH]c(-c2cccnc2)nc2sc(-c3ccccc3)cc12	-23%	4.8µM*	29%	26%	?
COc1ccc(C(=O)Cc2cc3cccc(OC)c3oc2=O)cc1	28%	?	.	-5%[1.84 µM]	13%
CCCC(=O)Nc1ccc2c(c1)nc1n2CCN(C2CCCCC2)C1	1%	-16%	4%	0%	-3%
Cc1ccccc1NS(=O)(=O)c1ccc2c3c(cccc13)C(=O)N2C	-5%	2%	.	0%	21µM*
O=C(NNC(=O)c1ccc(Br)o1)c1ccc(NC(=O)c2ccccc2)cc1	-3%	6%	-5%	-4%	5%
COc1cccc(NC(=O)c2ccncc2)c1	2%	-5%	-2%	-4%	-3%
O=C(CCSCc1ccccc1Cl)N1CCN(c2ccccn2)CC1	?	24µM*	4%	?	4%
CC(NC(=O)c1ccccc1NS(=O)(=O)c1ccc(CCC(=O)O)cc1)c1ccccc1 (configuration not stated)	-1%	-1%	.	4%	3%
O=C(N/N=C/c1cccnc1)c1ccc(F)cc1	27%	13µM*	.	?	14%
CN(C(=O)CN1C(=O)NC(c2ccccc2)(c2ccccc2)C1=O)C1CCS(=O)(=O)C1 (configuration not stated)	0%	.	.	-3%	6%
CCC(C(=O)O)n1nnc(-c2ccc(-c3ccc(OC)cc3)cc2)n1 (configuration not stated)	26%	9.5µM*	?	22%	?
CCN(CC)S(=O)(=O)c1ccc(-c2csc(=Nc3cccc(C(F)(F)F)c3)n2Cc2ccc3c(c2)OCO3)cc1	.	-2%	-5%	.	.
COc1ccc(OC)c(NC(=O)c2c(N3CCCC3=O)c3cc(OC)ccc3n2C)c1	.	-10%	.	.	.
O=C(COc1cccc(NC(=O)c2ccccc2)c1)c1ccc(F)cc1	5%	15µM*	-58%	-2%	-7%
O=C(CCN1C(=O)/C(=C/c2ccc(Cl)cc2)SC1=S)Nc1cccc(C(=O)O)c1	2%	15µM*	.	-3%	-4%
O=c1oc2cc(Cl)ccc2n1CSc1nc2ccccc2s1	?	8.5µM*	25%	?	15µM*
Cc1ccc(-c2nc3sc(C(N)=O)c(N)c3c3c2CCCC3)cc1	-6%	0%	10%	-6%	-6%
CCOc1cc(N2CCOCC2)c(OCC)cc1NC(=O)c1ccc(OC)c(S(=O)(=O)N2CCOCC2)c1	.	.	.	.	0%
CCC(=O)N(C)/C=C1\Sc2ccccc2C1=O	-6%	11µM*	4%	9%	4%
Cc1ccc(-n2ncc3c(NCCc4ccccc4)ncnc32)cc1	.	24µM*	.	.	.
O=c1cc(C(F)(F)F)[nH]c2ccc(OC(F)(F)F)cc12	-4%	21µM*	.	-1%	-7%
N#Cc1c(NC(=O)c2ccc([N+](=O)[O-])o2)sc2c1CCC2	1.6µM*	4.8µM*	.	1.6µM*	?

From PubChem
